# In PubChem BioAssay (EPA / NIEHS):
# Results filed as inconclusive are left out. A structure can be active in one record and inactive in another. Activity calls are given as the source filed them. The calls were made as follows, unless noted: active = hit-call score of the fitted dose curve at least 0.9, where 1 is the maximum; inactive = score below 0.9.
# Test: CCTE_Shafer_MEA_dev_burst_rate: CCTE's Neural Network Formation Assay for Burst Rate, Shafer Lab (AID 2284042);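 as to AC50: potency for loss of burst rate below DMSO control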
# Procedure, shortened: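 Exposure ran continuously over 12 days of network development in rat cortical cultures, with compound refreshed during full media changes on DIV 5 and 9. Single-electrode bursts per recording time, well-mean over active electrodes, trapezoidal AUC across days 5–12, fitted downward relative to DMSO.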
SMILES,outcome,AC50
Cc1cc(=O)[nH]c(=S)[nH]1,inactive,
OC[C@@H](O)[C@@H](O)[C@H](O)[C@H](O)CO,inactive,
O=c1[nH]cc(F)c(=O)[nH]1,,1.58 µM (active)
CC(=O)Oc1ccccc1C(=O)O,inactive,
C[Si]1(C)O[Si](C)(C)O[Si](C)(C)O[Si](C)(C)O1,inactive,
CCCc1cc(=O)[nH]c(=S)[nH]1,inactive,
CC(C)c1ccc(C(=O)N=C(N)N)cc1S(C)(=O)=O,inactive,
FC(F)(F)C(F)(F)C(F)(F)C(F)(F)C(F)(F)C(F)(F)CCI,inactive,
C=CCc1ccc(O)c(OC)c1,inactive,

# Test: CCTE_Shafer_MEA_dev_bursting_electrodes_number: CCTE's Neural Network Formation Assay for Number of Bursting Electrodes, Shafer Lab (AID 2284043; active = hit-call score of the fitted dose curve at least 0.9, where 1 is the maximum;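 as to AC50: potency is for loss of bursting electrodes relative to DMSO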)
# Procedure, shortened: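 Counted: electrodes with burst rate ≥1 per 2 min in each well. Cells: primary rat cortex, 1.5 x 10^5/well, on 16-electrode MEA wells. Exposure: DIV 0–12, compound renewed DIV 5 and 9. Recording days 5, 7, 9, 12; AUC vs DMSO baseline.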
SMILES,AC50,outcome
Cc1cc(=O)[nH]c(=S)[nH]1,10 µM (active),
OC[C@@H](O)[C@@H](O)[C@H](O)[C@H](O)CO,,inactive
O=c1[nH]cc(F)c(=O)[nH]1,1.39 µM (active),
C[Si]1(C)O[Si](C)(C)O[Si](C)(C)O[Si](C)(C)O1,,inactive
CCCc1cc(=O)[nH]c(=S)[nH]1,23.2 µM (active),
CC(C)c1ccc(C(=O)N=C(N)N)cc1S(C)(=O)=O,,inactive
FC(F)(F)C(F)(F)C(F)(F)C(F)(F)C(F)(F)C(F)(F)CCI,,inactive
C=CCc1ccc(O)c(OC)c1,,inactive

# Test: CCTE_Shafer_MEA_dev_per_burst_interspike_interval: CCTE's Neural Network Formation Assay for Burst Interspike Interval, Shafer Lab (AID 2284044);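 as to AC50: potency for a decrease of within-burst interspike interval below DMSO level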
# Procedure, shortened: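 Readout is the average time between spikes inside single-electrode bursts, taken as a well mean across bursting electrodes. Cortical neurons from rat developed networks on MEA plates under continuous 12-day exposure; recordings on days 5, 7, 9 and 12 were integrated by trapezoidal AUC.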
SMILES,outcome,AC50
Cc1cc(=O)[nH]c(=S)[nH]1,inactive,
OC[C@@H](O)[C@@H](O)[C@H](O)[C@H](O)CO,inactive,
O=c1[nH]cc(F)c(=O)[nH]1,inactive,
CC(=O)Oc1ccccc1C(=O)O,inactive,
C[Si]1(C)O[Si](C)(C)O[Si](C)(C)O[Si](C)(C)O1,inactive,
CCCc1cc(=O)[nH]c(=S)[nH]1,inactive,11.7 µM (active)
CC(C)c1ccc(C(=O)N=C(N)N)cc1S(C)(=O)=O,inactive,
FC(F)(F)C(F)(F)C(F)(F)C(F)(F)C(F)(F)C(F)(F)CCI,inactive,
C=CCc1ccc(O)c(OC)c1,inactive,

# Test: CCTE_Shafer_MEA_dev_burst_duration_mean: CCTE's Neural Network Formation Assay for Mean Burst Duration, Shafer Lab (AID 2284045);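 as to AC50: curve fitted for loss meaning shorter burst duration than DMSO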
# Procedure, shortened: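 Network-formation assay in primary rat cortical neurons; treatment spans twelve days of development. Mean burst duration per well is integrated by trapezoidal AUC and fitted in the loss-of-signal direction against DMSO baseline.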
SMILES,outcome,AC50
Cc1cc(=O)[nH]c(=S)[nH]1,inactive,
OC[C@@H](O)[C@@H](O)[C@H](O)[C@H](O)CO,inactive,
O=c1[nH]cc(F)c(=O)[nH]1,inactive,
CC(=O)Oc1ccccc1C(=O)O,inactive,26.2 µM (active)
C[Si]1(C)O[Si](C)(C)O[Si](C)(C)O[Si](C)(C)O1,inactive,
CCCc1cc(=O)[nH]c(=S)[nH]1,inactive,
CC(C)c1ccc(C(=O)N=C(N)N)cc1S(C)(=O)=O,inactive,
FC(F)(F)C(F)(F)C(F)(F)C(F)(F)C(F)(F)C(F)(F)CCI,inactive,
C=CCc1ccc(O)c(OC)c1,inactive,

# Test: CCTE_Shafer_MEA_dev_interburst_interval_mean: CCTE's Neural Network Formation Assay for Mean Interburst Interval, Shafer Lab (AID 2284046);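 also: well-mean interburst interval of bursting electrodes as AUC over four recording days; curve fitted for decrease in interburst interval relative to DMSO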
# Procedure, shortened: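 Primary rat cortical neurons on PEI-coated 48-well MEA plates (laminin added with cells at plating) (16 electrodes/well), exposed from plating day 0 with renewal at DIV 5 and 9. Mean inter-burst interval averaged over bursting electrodes, AUC across days 5, 7, 9, 12; DMSO baseline.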
SMILES,outcome,AC50
Cc1cc(=O)[nH]c(=S)[nH]1,inactive,
OC[C@@H](O)[C@@H](O)[C@H](O)[C@H](O)CO,inactive,
O=c1[nH]cc(F)c(=O)[nH]1,,2.82 µM (active)
CC(=O)Oc1ccccc1C(=O)O,inactive,
C[Si]1(C)O[Si](C)(C)O[Si](C)(C)O[Si](C)(C)O1,inactive,
CCCc1cc(=O)[nH]c(=S)[nH]1,inactive,
CC(C)c1ccc(C(=O)N=C(N)N)cc1S(C)(=O)=O,inactive,
FC(F)(F)C(F)(F)C(F)(F)C(F)(F)C(F)(F)C(F)(F)CCI,inactive,
C=CCc1ccc(O)c(OC)c1,inactive,

# Test: CCTE_Shafer_MEA_dev_inter_network_spike_interval_mean: CCTE's Neural Network Formation Assay for Mean Inter-network Spike Interval, Shafer Lab (AID 2284047);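 as to AC50: potency for a decrease in mean inter-network spike interval below DMSO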
# Procedure, shortened: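 Mean time between consecutive network-spike peaks, recorded extracellularly (adaptive spike detection) on DIV 5, 7, 9 and 12, summarized as trapezoidal AUC. Rat cortical cultures on MEAs dosed continuously days 0–12, re-dosed at feeds; loss-of-signal fit relative to DMSO.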
SMILES,outcome,AC50
Cc1cc(=O)[nH]c(=S)[nH]1,inactive,
OC[C@@H](O)[C@@H](O)[C@H](O)[C@H](O)CO,inactive,
O=c1[nH]cc(F)c(=O)[nH]1,inactive,
CC(=O)Oc1ccccc1C(=O)O,inactive,0.0242 µM (active)
C[Si]1(C)O[Si](C)(C)O[Si](C)(C)O[Si](C)(C)O1,inactive,
CCCc1cc(=O)[nH]c(=S)[nH]1,inactive,
CC(C)c1ccc(C(=O)N=C(N)N)cc1S(C)(=O)=O,inactive,
FC(F)(F)C(F)(F)C(F)(F)C(F)(F)C(F)(F)C(F)(F)CCI,inactive,
C=CCc1ccc(O)c(OC)c1,inactive,
